The nature of experiment [1]: qHTS assay to identify small molecule antagonists of the thyroid receptor (TR) signaling pathway (AID 743065). Also: nearly all actives have a fitted effect of over 55% in size. Also: potency is read from the fitted curve at half-maximal effect. The essentials:
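GH3.TRE-Luc rat pituitary cells (two TREs driving luciferase) were dosed with compound, then stimulated with 1 nM T3 (final) for 23.5 h at 37 C. ONE-Glo luminescence was the read-out, with CellTiter-Fluor fluorescence as the cytotoxicity counter-screen.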
A general note: qHTS replaces the single test concentration by a dilution series.

The test system of experiment [2] is thyroid hormone receptor (rat, GH3 cells). Put plainly: qHTS assay to identify small molecule agonists of the thyroid receptor (TR) signaling pathway (AID 743066; calls by dose curve).
Experiment [3] can be described thus: qHTS assay to identify small molecule antagonists of the estrogen receptor alpha (ER-alpha) signaling pathway - cell viability counter screen (AID 743074; calls by dose curve;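 also: HEK293 cells carrying ER-alpha-UAS-bla reporter stimulated with 17beta-estradiol; nearly all actives have a fitted effect of over 45% in size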).
Experiment [4] can be described thus: qHTS assay to identify small molecule antagonists of the estrogen receptor alpha (ER-alpha) signaling pathway using the BG1 cell line - cell viability counter screen (AID 743081).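 Also: compound given together with 17beta-estradiol as the ER stimulus; nearly all actives have a fitted effect of over 45% in size.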
The target in experiment [5] is Estrogen receptor (Homo sapiens) (UniProt P03372). Put plainly: qHTS assay to identify small molecule antagonists of the estrogen receptor alpha (ER-alpha) signaling pathway (AID 743069; active = well fitted curve in the direction sought with a large enough effect in the signal ratio in the repeat runs, not every such curve was filed as active; inconclusive = weak or mixed curves, or effect the other way; inactive = no such curve, though single readings can be large or run the other way; the % refers to the signal ratio). An outline of the steps: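 Beta-lactamase FRET fluorescence is read after 2 hr at room temperature with LiveBLAzer B/G substrate. Before that, ER-alpha-bla HEK293 cells sit 4 hr after plating, then receive compound plus 17beta-estradiol and incubate 18 hr at 37C.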

Experiment [6] shares this target. Briefly: qHTS assay to identify small molecule agonists of the estrogen receptor alpha (ER-alpha) signaling pathway (AID 743075; calls by dose curve;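 also: HEK293 GripTite cells with ER-alpha and UAS-driven beta-lactamase reporter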; also: potency is read from the fitted curve at half-maximal effect).
Experiment [7] has the same target. Put plainly: qHTS assay to identify small molecule agonists of the estrogen receptor alpha (ER-alpha) signaling pathway using the BG1 cell line (AID 743079). Also: nearly all actives have a fitted effect of over 20% in size. Also: potency is read from the fitted curve at half-maximal effect. The note with it: BG1Luc4E2 cells, ERE-luciferase agonist, 22 h.
A further experiment concerns the target Aromatase (Homo sapiens) (UniProt P11511). Put plainly: qHTS assay to identify aromatase inhibitors (AID 743083). Also: nearly all actives have a fitted effect of over 55% in size.
A short description of experiment [8]: qHTS assay to identify small molecule antagonists of the estrogen receptor alpha (ER-alpha) signaling pathway using the BG1 cell line (AID 743080; calls by dose curve;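 also: BG1 cells stimulated with 17beta-estradiol alongside compound; nearly all actives have a fitted effect of over 25% in size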; also: potency is read from the fitted curve at half-maximal effect). An outline of the steps: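 Readout is ONE-Glo luminescence, taken 30 min at room temperature after reagent addition, preceded by a CellTiter-Fluor viability read; BG1-Luc-4E2 cells had received compound and 17beta-estradiol for 21.5 h at 37 C.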

Experiment [9] in a line: qHTS assay to identify small molecule antagonists of the thyroid receptor (TR) signaling pathway - cell viability counter screen (AID 743064). Also: nearly all actives have a fitted effect of over 50% in size. The essentials:
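Same-well viability check: GH3.TRE-Luc cells stimulated with 1 nM T3 alongside test compound for 23.5 h, followed by CellTiter-Fluor fluorescence.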

Each structure is given as a SMILES string. Unmarked numbers belong to inactive results. The source made the active and inactive calls. Unless noted, calls follow the shape of the dose curve; as a rule, active = well fitted curve in the direction sought with a large enough effect in the repeat runs; inconclusive = weak or mixed curves; inactive = no such curve, though single readings can be large; an effect the other way counts as inactive or inconclusive.
% is scaled to controls: 0 for no effect and ±100 for the full control effect.

Estrogen receptor (Homo sapiens), sequence (P03372 whole entry, looked up): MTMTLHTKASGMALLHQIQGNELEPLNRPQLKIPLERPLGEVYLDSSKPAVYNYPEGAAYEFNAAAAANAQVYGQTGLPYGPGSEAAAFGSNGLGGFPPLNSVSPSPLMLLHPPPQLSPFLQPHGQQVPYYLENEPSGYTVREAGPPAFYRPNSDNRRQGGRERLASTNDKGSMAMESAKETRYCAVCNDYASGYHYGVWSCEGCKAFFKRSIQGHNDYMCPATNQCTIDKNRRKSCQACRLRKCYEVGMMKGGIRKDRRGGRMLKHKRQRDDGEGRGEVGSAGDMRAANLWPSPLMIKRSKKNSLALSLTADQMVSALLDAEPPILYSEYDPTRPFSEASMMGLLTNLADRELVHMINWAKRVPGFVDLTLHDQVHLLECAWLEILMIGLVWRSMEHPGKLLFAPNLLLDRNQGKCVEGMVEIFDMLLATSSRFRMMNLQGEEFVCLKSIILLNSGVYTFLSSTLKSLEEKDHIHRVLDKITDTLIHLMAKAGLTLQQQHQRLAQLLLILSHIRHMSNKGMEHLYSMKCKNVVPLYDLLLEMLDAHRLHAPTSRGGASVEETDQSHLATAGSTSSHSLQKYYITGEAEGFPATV
Aromatase (Homo sapiens), sequence (P11511 whole entry, looked up): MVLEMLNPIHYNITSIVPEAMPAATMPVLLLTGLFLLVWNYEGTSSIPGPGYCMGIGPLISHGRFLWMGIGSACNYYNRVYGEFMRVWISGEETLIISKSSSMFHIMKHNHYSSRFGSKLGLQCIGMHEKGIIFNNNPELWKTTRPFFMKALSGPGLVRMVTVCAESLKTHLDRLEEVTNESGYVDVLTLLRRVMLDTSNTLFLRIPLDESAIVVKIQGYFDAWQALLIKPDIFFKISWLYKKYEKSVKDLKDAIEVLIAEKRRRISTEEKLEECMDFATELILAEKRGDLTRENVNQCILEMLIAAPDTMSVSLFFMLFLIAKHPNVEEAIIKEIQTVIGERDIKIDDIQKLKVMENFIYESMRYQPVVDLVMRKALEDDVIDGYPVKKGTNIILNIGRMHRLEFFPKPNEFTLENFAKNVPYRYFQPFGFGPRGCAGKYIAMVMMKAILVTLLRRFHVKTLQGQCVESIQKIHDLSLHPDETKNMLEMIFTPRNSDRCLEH

In the case of `NC1=NC(=O)C(c2ccccc2)O1` (stereo not drawn), the Potency result in experiment [1], in [2] and in [4] was “inactive” each time. In experiment [3], the molecule was called inactive.
Consider `C=C(C)CN(CC)c1c([N+](=O)[O-])cc(C(F)(F)F)cc1[N+](=O)[O-]`, for which the Potency entry (in [1]; in experiment [2]; in experiment [5]; in experiment [6]; in experiment [4]; with Aromatase (Homo sapiens)) was “inactive” in each case. The molecule was called inactive in experiment [3]. Moreover, the activation in experiment [7] (at 70.3 µM (top of the series)) is 11.3%.
As to `O=C(Nc1ccccc1)N(Cc1ccc(Cl)cc1)C1CCCC1`, the Potency in [1] was 21.7 µM (active). In addition, the Potency entry (in experiment [2]; in experiment [4]; in the experiment with Aromatase (Homo sapiens)) was “inactive” throughout. For the same molecule, in experiment [3], the outcome was inactive.
On to `CCCCOC(=O)c1ccccc1N`, for which the molecule was classed as inactive in [3]. Moreover, the Potency result (in [4]; with Aromatase (Homo sapiens)) was “inactive” throughout.
Take `C[C@]1(O)CC[C@H]2[C@@H]3CCC4=CC(=O)CC[C@]4(C)[C@@]3(F)[C@@H](O)C[C@@]21C`: the result in experiment [3] was inactive. The Potency result (in experiment [4]; in the experiment with Aromatase (Homo sapiens)) was “inactive” throughout.
For `OC(c1ccccc1)(c1ccccc1)C1CCNCC1`, the Potency result (in [2]; in experiment [4]; in the experiment with Aromatase (Homo sapiens)) was “inactive” throughout. In addition, the outcome in experiment [3] was inactive.
As for `CC1(C(=O)Nc2ccc(O)c(Cl)c2Cl)CCCCC1`, the Potency result in experiment [2] and in [4] was “inactive” each time. Besides, in [3], the molecule was classed as inactive.
`CN1C[C@@H](NS(=O)(=O)N(C)C)C[C@@H]2c3cccc4c3c(cn4C)C[C@H]21`: the Potency result in [1], in experiment [2] and in experiment [4] was “inactive” throughout. Further, the molecule was called inactive in experiment [3].
Regarding `COC(=O)c1c(C(F)F)nc(C(F)(F)F)c(C2=NCCS2)c1CC(C)C`, the Potency result (in [2]; in experiment [5]; in experiment [6]; in experiment [4]; with Aromatase (Homo sapiens)) was “inactive” throughout. In addition, the outcome in experiment [3] was inactive. Also, in [7] (at 70.3 µM (top of the series)), the activation is 0.436%.
`N#CC(Cl)(Cl)Cl`: the Potency entry in [1], in [2], in experiment [5], in experiment [6], in experiment [8] and in experiment [4] was “inactive” each time. Besides, in the experiment with Aromatase (Homo sapiens), the Potency result was “inactive”. Moreover, the result in experiment [3] was inactive. For the same molecule, in experiment [7] (at 70.3 µM (top of the series)), the activation was -6.23%.
Consider `N#CCCC#N`, for which the Potency entry (in experiment [2]; in experiment [5]; in [6]; in experiment [4]; in the experiment with Aromatase (Homo sapiens)) was “inactive” throughout. In addition, the molecule was called inactive in experiment [3]. Further, the activation in experiment [7] (at 70.3 µM (top of the series)) was -3.68%.
On to `NC(=S)C(N)=S`, for which the Potency entry (in experiment [1]; in [2]; in experiment [6]; in [4]; with Aromatase (Homo sapiens)) was “inactive” each time. Moreover, the molecule was called inactive in experiment [3]. For the same molecule, in [7] (at 70.3 µM (top of the series)), the activation was -1.3%.
Consider `COc1cccc(C(=O)NN(C(=O)c2cc(C)cc(C)c2)C(C)(C)C)c1C`, for which the Potency result (in experiment [2]; in the experiment with Aromatase (Homo sapiens)) was “inactive” throughout. For the same molecule, in experiment [3], the outcome was inactive.
For the molecule `N#CC(O)c1ccccc1` (stereo not drawn), the Potency entry (in experiment [1]; in experiment [2]; in experiment [4]; with Aromatase (Homo sapiens)) was “inactive” throughout. Besides, the outcome in [3] was inactive.
Regarding `CC(C)CC(N(C)C)C1(c2ccc(Cl)cc2)CCC1` (stereo not drawn), the Potency result (in experiment [2]; in [4]; with Aromatase (Homo sapiens)) was “inactive” each time. The molecule was classed as inactive in experiment [3].
For `COP(N)(=S)Oc1ccccc1C(=O)OC(C)C` (stereo not drawn), the Potency entry in experiment [1], in experiment [2], in [5], in [6], in experiment [8] and in experiment [4] was “inactive” each time. In addition, in the experiment with Aromatase (Homo sapiens), the Potency entry was “inactive”. In experiment [3], the molecule was called inactive.
As for `CCOP(=S)(Oc1cnc(C(C)(C)C)nc1)OC(C)C` (stereo not drawn), the Potency in [1] is 61.1 µM (active). The Potency result in experiment [2] and in experiment [4] was “inactive” throughout. In experiment [3], the call was inactive.
For the molecule `CC(C)(C)NCC(O)c1cc(Cl)c(N)c(Cl)c1` (stereo not drawn), the Potency result (in experiment [1]; in experiment [2]; with Aromatase (Homo sapiens)) was “inactive” in each case. Besides, the call in experiment [3] was inactive.
For the molecule `O=c1oc2ccccc2c(O)c1C1CCCc2ccccc21` (stereo not drawn), the Potency entry (in experiment [2]; in experiment [5]; in experiment [6]; in experiment [8]; in [4]; in the experiment with Aromatase (Homo sapiens)) was “inactive” each time. Further, in experiment [3], the result was inactive. Also, in experiment [7] (at 70.3 µM (top of the series)), the activation is -13.4%.
With `c1cc[c]([Hg][c]2ccccc2)cc1`, in [1], the Potency is 3.06 µM (active). Besides, the Potency entry (in [2]; in experiment [5]; in experiment [6]; in experiment [4]; in the experiment with Aromatase (Homo sapiens)) was “inactive” each time. Further, in experiment [3], the molecule was classed as inactive.
`C#C[C@]1(O)C=C[C@H]2[C@@H]3CCC4=CC(=O)CC[C@@H]4[C@H]3CC[C@@]21CC`: the Potency in experiment [1] is 11.9 µM (active); in experiment [6] it was 0.535 µM [inconclusive] (active); in experiment [7], 0.168 µM (active). The Potency entry (in experiment [2]; in [4]; with Aromatase (Homo sapiens)) was “inactive” throughout. The outcome in [3] was inactive.
For `O=C(NCO)NCO`, the Potency entry in experiment [1], in experiment [2], in experiment [5], in experiment [6], in experiment [8] and in [4] was “inactive” throughout. The Potency result in the experiment with Aromatase (Homo sapiens) was “inactive”. The call in [3] was inactive. For the same molecule, the activation in experiment [7] (at 95 µM (top of the series)) was 2.29%.
Consider `ClC(Cl)(Cl)C(Cl)(Cl)Cl`, for which the Potency result in experiment [1], in experiment [2], in experiment [5], in experiment [6], in experiment [8] and in [4] was “inactive” throughout. Moreover, in the experiment with Aromatase (Homo sapiens), the Potency result was “inactive”. Moreover, in experiment [3], the molecule was called inactive. Also, the activation in [7] (at 95 µM (top of the series)) is -4.65%.
As to `O=C(Oc1ccc(Br)cc1)N1CCN2CCC1CC2`, the Potency result (in experiment [2]; in experiment [5]; in [6]; in experiment [4]; in the experiment with Aromatase (Homo sapiens)) was “inactive” in each case. Also, the call in experiment [3] was inactive. For the same molecule, in experiment [7] (at 70.3 µM (top of the series)), the activation was 1.03%.
With `Cc1ncc2n1-c1ccc(Cl)cc1C(c1ccccc1F)=NC2`, the Potency result (in experiment [2]; in experiment [6]; in experiment [4]; with Aromatase (Homo sapiens)) was “inactive” each time. Further, the Potency in experiment [8] is 11.9 µM (active).
As to `COc1cc(OC)nc(NC(=O)NS(=O)(=O)c2ncccc2OCC(F)(F)F)n1`, the Potency result (in experiment [5]; in [6]; in experiment [8]; in [4]; with Aromatase (Homo sapiens)) was “inactive” in each case. Moreover, the outcome in [3] was inactive.
On to `COC(=O)C1=CCCN(C)C1`, for which the Potency result (in experiment [9]; in experiment [5]; in experiment [6]; in experiment [4]; with Aromatase (Homo sapiens)) was “inactive” throughout. For the same molecule, in experiment [3], the outcome was inactive. Also, the activation in experiment [7] (at 70.3 µM (top of the series)) was 0.989%.
`N#Cc1c(Cl)cccc1Cl`: the Potency result (in experiment [1]; in [2]; in [5]; in experiment [6]; in [4]; with Aromatase (Homo sapiens)) was “inactive” throughout. Moreover, in experiment [3], the result was inactive. Moreover, the activation in experiment [7] (at 70.3 µM (top of the series)) was -1.9%.
With `CCN(CC)c1nc(C)cc(OP(=S)(OC)OC)n1`, in experiment [1], the Potency is 61.1 µM (active). For the same molecule, the Potency result in experiment [2], in experiment [5], in experiment [6], in [8] and in [4] was “inactive” each time. Further, the result in [3] was inactive. For the same molecule, in experiment [7] (at 70.3 µM (top of the series)), the activation is 4.15%.

For the origin of these results see PubChem BioAssay (Tox21).
